# Measurements taken from the supplement of paper PMC12282887.
# ± gives the standard deviation of the averaged measurements.
# Experiments:
# Experiment in all cases: promoter activity interaction Z-score (Lux/OD deviation from empty-vector control); higher = stronger promoter induction by the compound
# [1] = system: E. coli BW25113 acrABp lux reporter
# How it was run: (§1)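 At 37°C, E. coli BW25113 reporter cultures in 40 µl LB Lennox in 384-well plates were read for OD600 and luminescence every 30 min for 12 h. Windows were 0–8 h for wild type and 1–9 h for deletion strains, and wells under 10% of the median growth value were removed. The score is the Z-transformed residual of growth-normalised luminescence against a control fit.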
# [2] = system: E. coli BW25113 micFp lux reporter
# How it was run: as §1
# [3] = system: E. coli BW25113 ompFp lux reporter
# How it was run: as §1
# [4] = system: E. coli BW25113 robp lux reporter
# How it was run: as §1
# [5] = system: E. coli BW25113 soxSp lux reporter
# How it was run: as §1
# [6] = system: E. coli BW25113 tolCp lux reporter
# How it was run: as §1
# [7] = 17.8 µg/ml, genetic background: wild type
# [8] = 17.8 µg/ml, genetic background: ΔmarA
# [9] = 17.8 µg/ml, genetic background: Δrob
# [10] = 17.8 µg/ml, genetic background: ΔsoxS
# [11] = 35.7 µg/ml, genetic background: wild type
# [12] = 35.7 µg/ml, genetic background: ΔmarA
# [13] = 35.7 µg/ml, genetic background: Δrob
# [14] = 35.7 µg/ml, genetic background: ΔsoxS
# [15] = 71.3 µg/ml, genetic background: wild type
# [16] = 71.3 µg/ml, genetic background: ΔmarA
# [17] = 71.3 µg/ml, genetic background: Δrob
# [18] = 71.3 µg/ml, genetic background: ΔsoxS
# [19] = 142.7 µg/ml, genetic background: wild type
# [20] = 142.7 µg/ml, genetic background: ΔmarA
# [21] = 142.7 µg/ml, genetic background: Δrob
# [22] = 142.7 µg/ml, genetic background: ΔsoxS
smiles,measurement,setting,value
O=C(/C=C/C=C/c1ccc2c(c1)OCO2)N1CCCCC1 [Piperine],promoter activity interaction Z-score,[1]; [7],0.246 ± 0.24
same,promoter activity interaction Z-score,[1]; [8],2.16 ± 0.78
same,promoter activity interaction Z-score,[1]; [9],-0.45 ± 0.37
same,promoter activity interaction Z-score,[1]; [10],-0.228 ± 0.025
same,promoter activity interaction Z-score,[1]; [11],-0.267 ± 0.27
same,promoter activity interaction Z-score,[1]; [12],-0.218 ± 0.58
same,promoter activity interaction Z-score,[1]; [13],-0.35 ± 0.11
same,promoter activity interaction Z-score,[1]; [14],-0.339 ± 0.26
same,promoter activity interaction Z-score,[1]; [15],0.114 ± 0.35
same,promoter activity interaction Z-score,[1]; [16],1.19 ± 0.28
same,promoter activity interaction Z-score,[1]; [17],-0.349 ± 0.35
same,promoter activity interaction Z-score,[1]; [18],-0.246 ± 0.6
same,promoter activity interaction Z-score,[1]; [19],-0.023 ± 0.22
same,promoter activity interaction Z-score,[1]; [20],0.484 ± 0.7
same,promoter activity interaction Z-score,[1]; [21],-0.275 ± 0.24
same,promoter activity interaction Z-score,[1]; [22],0.0345 ± 0.17
same,promoter activity interaction Z-score,[2]; [7],0.0366 ± 0.31
same,promoter activity interaction Z-score,[2]; [8],-0.191 ± 0.14
same,promoter activity interaction Z-score,[2]; [9],0.0158 ± 0.19
same,promoter activity interaction Z-score,[2]; [10],-0.381 ± 0.062
same,promoter activity interaction Z-score,[2]; [11],-0.332 ± 0.016
same,promoter activity interaction Z-score,[2]; [12],-0.0943 ± 0.12
same,promoter activity interaction Z-score,[2]; [13],0.0827 ± 0.3
same,promoter activity interaction Z-score,[2]; [14],-0.204 ± 0.038
same,promoter activity interaction Z-score,[2]; [15],0.0474 ± 0.091
same,promoter activity interaction Z-score,[2]; [16],-0.151 ± 0.15
same,promoter activity interaction Z-score,[2]; [17],-0.00444 ± 0.34
same,promoter activity interaction Z-score,[2]; [18],-0.417 ± 0.16
same,promoter activity interaction Z-score,[2]; [19],0.0188 ± 0.37
same,promoter activity interaction Z-score,[2]; [20],0.0457 ± 0.14
same,promoter activity interaction Z-score,[2]; [21],-0.043 ± 0.02
same,promoter activity interaction Z-score,[2]; [22],-0.135 ± 0.14
same,promoter activity interaction Z-score,[3]; [7],-0.0829 ± 0.54
same,promoter activity interaction Z-score,[3]; [8],-1.35 ± 0.34
same,promoter activity interaction Z-score,[3]; [9],-0.822 ± 0.25
same,promoter activity interaction Z-score,[3]; [10],-0.433 ± 0.063
same,promoter activity interaction Z-score,[3]; [11],-0.415 ± 0.064
same,promoter activity interaction Z-score,[3]; [12],-1.08 ± 0.24
same,promoter activity interaction Z-score,[3]; [13],-0.634 ± 0.12
same,promoter activity interaction Z-score,[3]; [14],-0.567 ± 0.14
same,promoter activity interaction Z-score,[3]; [15],-0.476 ± 0.17
same,promoter activity interaction Z-score,[3]; [16],-1.71 ± 0.16
same,promoter activity interaction Z-score,[3]; [17],-0.778 ± 0.1
same,promoter activity interaction Z-score,[3]; [18],-1.09 ± 0.28
same,promoter activity interaction Z-score,[3]; [19],-0.342 ± 0.011
same,promoter activity interaction Z-score,[3]; [20],-0.966 ± 0.094
same,promoter activity interaction Z-score,[3]; [21],-0.486 ± 0.29
same,promoter activity interaction Z-score,[3]; [22],-0.548 ± 0.51
same,promoter activity interaction Z-score,[4]; [7],0.172 ± 0.75
same,promoter activity interaction Z-score,[4]; [8],-0.36 ± 0.095
same,promoter activity interaction Z-score,[4]; [9],0.172 ± 1.4
same,promoter activity interaction Z-score,[4]; [10],-0.316 ± 0.4
same,promoter activity interaction Z-score,[4]; [11],0.097 ± 0.42
same,promoter activity interaction Z-score,[4]; [12],-1.12 ± 0.12
same,promoter activity interaction Z-score,[4]; [13],-0.276 ± 0.084
same,promoter activity interaction Z-score,[4]; [14],-0.113 ± 0.51
same,promoter activity interaction Z-score,[4]; [15],-0.241 ± 0.27
same,promoter activity interaction Z-score,[4]; [16],-0.584 ± 0.63
same,promoter activity interaction Z-score,[4]; [17],0.349 ± 1.6
same,promoter activity interaction Z-score,[4]; [18],-0.312 ± 0.18
same,promoter activity interaction Z-score,[4]; [19],1.83 ± 1.8
same,promoter activity interaction Z-score,[4]; [20],0.000795 ± 0.15
same,promoter activity interaction Z-score,[4]; [21],0.186 ± 0.23
same,promoter activity interaction Z-score,[4]; [22],0.201 ± 0.43
same,promoter activity interaction Z-score,[5]; [7],0.109 ± 0.15
same,promoter activity interaction Z-score,[5]; [8],-0.193 ± 0.12
same,promoter activity interaction Z-score,[5]; [9],0.0591 ± 0.33
same,promoter activity interaction Z-score,[5]; [10],-0.222 ± 0.045
same,promoter activity interaction Z-score,[5]; [11],-0.168 ± 0.034
same,promoter activity interaction Z-score,[5]; [12],-0.0932 ± 0.073
same,promoter activity interaction Z-score,[5]; [13],0.0518 ± 0.4
same,promoter activity interaction Z-score,[5]; [14],-0.0694 ± 0.036
same,promoter activity interaction Z-score,[5]; [15],0.0967 ± 0.17
same,promoter activity interaction Z-score,[5]; [16],-0.245 ± 0.091
same,promoter activity interaction Z-score,[5]; [17],0.0476 ± 0.29
same,promoter activity interaction Z-score,[5]; [18],-0.421 ± 0.13
same,promoter activity interaction Z-score,[5]; [19],-0.0465 ± 0.24
same,promoter activity interaction Z-score,[5]; [20],-0.324 ± 0.079
same,promoter activity interaction Z-score,[5]; [21],-0.0385 ± 0.2
same,promoter activity interaction Z-score,[5]; [22],-0.403 ± 0.12
same,promoter activity interaction Z-score,[6]; [7],0.553 ± 0.54
same,promoter activity interaction Z-score,[6]; [8],0.188 ± 1.3
same,promoter activity interaction Z-score,[6]; [9],0.472 ± 2.8
same,promoter activity interaction Z-score,[6]; [10],-0.947 ± 0.95
same,promoter activity interaction Z-score,[6]; [11],0.236 ± 0.38
same,promoter activity interaction Z-score,[6]; [12],-0.452 ± 0.27
same,promoter activity interaction Z-score,[6]; [13],-0.598 ± 1.4
same,promoter activity interaction Z-score,[6]; [14],-0.521 ± 0.018
same,promoter activity interaction Z-score,[6]; [15],0.515 ± 0.49
same,promoter activity interaction Z-score,[6]; [16],-0.357 ± 0.42
